Where “and” joins values, the source holds several entries; their conditions need not be identical. Identical values can stand only once. Compounds without any hit were thinned out: in the full panel of roughly 83,000, 20% have a hit.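 Percent growth is the endpoint: 0 to 100 indicates growth inhibition (40 means 60% inhibition), 0 means no net growth, and negative values indicate cell death.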 Values without a mark were called inactive. Calls of active or inactive are those of the source. The calls were made as follows: active = growth percent below 10; inactive = the rest.

This experiment has as its system MDA-MB-468 breast. As to the kind of experiment: NCI-60 one-dose screen, 48 h (100 = growth as untreated, 0 = no growth, -100 = all killed). The conditions noted are these: 10 µM unless noted.
With `CCN1CCN(c2cc(C)nc(N(CCCNc3ccnc4cc(Cl)ccc34)Cc3ccc4c(c3)OCO4)n2)CC1`, the growth was -55.5% (active).

As to `CCCCCCCCCCCCCCCCCCOP(=O)([O-])OC1CC[N+](C)(C)CC1`, the growth is 0% (active).

For the compound `Cc1ccc(C2CC(c3cccc(Nc4ccncc4)c3)=Nc3c(N)nc(N)nc3N2)cc1` (stereo not given), the growth is 60.2%.

`CN(C)c1ccc(NC(=O)c2ccc(/C=C/C(=O)c3ncc[nH]3)cc2)cc1`: the growth is 45.6%.

With `CN1CCN(CC(=O)Nc2ccc3ncnc(Nc4ccc(Oc5cccc(C(F)(F)F)c5)c(Cl)c4)c3c2)CC1`, the growth was -61.3% (active).

Take `CN(C)C(=O)SC1=C(c2c(Cl)cccc2Cl)C(=O)c2ccccc21`: the growth was -86.5% (active).

With `CSc1ccc2c(c1)c(CCN)c(C)n2Cc1ccc(Cl)c(Cl)c1`, the growth was -67.1% (active).

Take `O=C(Nc1ccccc1)Oc1c(Cl)c(Cl)c(Cl)c(Cl)c1Cl`: the growth was 116% and 98.8%.

On to `Cc1ccc(CN2CCC(C(=O)Nc3ccc(-c4cc5ccccc5[nH]4)cc3)CC2)o1`, for which the growth is 5.26% (active).

With `C#CC(F)(F)[C@]1(O)CCC2C3CCC4=CC(=O)CCC4=C3[C@@H](c3ccc(N(C)C)cc3)C[C@@]21C` (stereo not given in full), the growth is 101%.

For `CCOc1nc(-c2ccccc2)cc2c(O)c(C(=O)NCCCO)[nH]c(=O)c12`, the growth was 95%.

For the compound `O=C(O)c1ccccc1C(=O)c1cccc2c(F)cccc12`, the growth is 104%.

As to `NC(CSSCC(N)C(=O)O)C(=O)O` (stereo not given), the growth is -17% (active).

In the case of `O=C1SCN(Cc2ccccc2)CN1Cc1ccccc1`, the growth is 24.8%.

Turning to `O=C(/C=C/Nc1ccc(S(=O)(=O)O)cc1)c1ccc(F)cc1`, the growth was 95.8%.

As to `CC(C)=CCc1cc(O)cc2c1OC(C=C(C)C)C1=C2C(=O)C2=C(NCCS2(=O)=O)C1=O` (stereo not given), the growth is -27% (active).

As to `CN[C@]12CC3(C=CC(=O)C=C3)O[C@@]1(Cc1ccc(OC)cc1)N(C)C(=O)N2`, the growth is 36.4%.

Take `O=C1Nc2ccc(Cl)cc2/C1=N/c1nc(-c2ccc(Cl)cc2)cs1`: the growth is -18% (active).

In the case of `C=CN(C(=O)N1CCN(c2cc3c(cc2F)c(=O)c(C(=O)O)cn3C2CC2)CC1)c1nc(-c2ccc(Cl)cc2)cs1`, the growth is 76.3%.

With `COc1cc(C(=O)Nc2cc3c(cc2Oc2cc(C)cc(C)c2)C(=O)N(C)[C@@H](CC(=O)N(C)O)C(=O)N3)c(Br)c(OC)c1OC`, the growth was -41.6% (active).

As for `O=C(Nc1cnc(Nc2ccc(N3CCOCC3)nc2)nc1Oc1ccc(C(F)(F)F)cc1)c1ccncc1`, the growth is 103%.

As to `Cc1nc2sc(C(=O)Nc3ccc(Br)cc3)c(N)c2cc1C(O)c1ccccc1` (stereo not given), the growth is 12.7%.

As for `CCN(CC)CCN1C(=O)c2c(c3c4cc(Br)ccc4[nH]c3c3ccc4ccccc4c23)C1=O`, the growth is -80.7% (active).

In the case of `N#CC(I)CS(=O)(=O)c1ccccc1` (stereo not given), the growth was 25%.

On to `CCN(CC)CCCC(C)Nc1cc(O)cc2cccnc12` (stereo not given), for which the growth was 73.9%.

For the compound `Nc1c(Cl)cc([N+](=O)[O-])cc1Br`, the growth was 92.3%.

For the compound `Clc1ccc2c(c1)N(c1ncnc3ccc(-c4cnc5[nH]ncc5c4)cc13)CC2`, the growth was 3.65% (active).

As for `O=[N+]([O-])c1ccc(N/N=C\c2ccc(O)cc2O)nc1`, the growth is 56%.

As for `N#CSc1c[nH]c2ccc(/C=C/C(=O)/C=C(O)/C=C/c3ccc4[nH]cc(SC#N)c4c3)cc12`, the growth was -8.53% (active).

For `Nc1c(C(=O)Nc2ccccn2)sc2nc3c(cc12)CCCCC3`, the growth is 27.7%.

`CC(=O)c1c(C)[nH]c(-c2nc3ccc(N4CCN(C)CC4)cc3[nH]2)c1-c1ccc(OCC2CCOCC2)cc1`: the growth was 11.4%.

Regarding `COc1ccc(-c2c(-c3ccccc3)noc2N)cc1OC`, the growth is 85.7%.

For the compound `O=C(N[C@@H]1CCCc2ccccc21)[C@H](CCC(=O)N1CCN(C2CCCCC2)CC1)N1C(=O)[C@@H](N2C(=O)OC[C@@H]2c2ccccc2)[C@H]1/C=C/c1ccccc1`, the growth is -34.6% (active).

On to `C[n+]1c(/C=C/c2ccc([N+](=O)[O-])cc2)ccc2ccccc21`, for which the growth is 52.5%.

Turning to `CC(C)(C)c1ccc(C(=O)Nc2sc3c(c2C(N)=O)CCC(=O)C3)cc1`, the growth is -54.7% (active).

Consider `CCCCCCCC/C=C/CCCCCCCC1=NC(C)(C)CN1C(C)(C)CO`, for which the growth is -91.5% (active).

With `CCCC(C)(C)COC(=O)c1cccc(N)c1`, the growth is 109%.

For the compound `NC(=NCCCOc1ccc(Cl)cc1)Nc1ccc(Cl)cc1`, the growth is -14.9% (active).

With `COc1cc(-c2cncn2-c2ccc(-c3nc4ccc(F)cc4s3)cc2)ccc1F`, the growth is 56.8%.

For `C[C@H]1c2ccccc2CN1CCCOc1cc2c(cc1OCC1CC1)C1(CCCC1)C(N)=N2`, the growth is 29.2%.

(Values after PubChem BioAssay (NCI).)
